Source: PubChem BioAssay
Shown are actives, neighbours in structure and some others; about 7.7% of the full set was active somewhere.
PD-1 reverse act: activators reversing PD-1 mediated T-cell inhibition, primary screen, luminescence, primary human CD4 T cells, PD-L1 beads; CellTiter-Glo 96 h; activation, % (concentration not given with the values); 29,000 tested, under 10 active; call rule not given here;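 note: 0% = median vehicle wells and 100% = positive control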
Shh pathway inh: Hedgehog pathway signaling inhibitors, primary screen, luminescence, Shh-LIGHT2 cells, Gli-luciferase; inhibition, % (test concentration not listed); Shh-LIGHT2 Gli-luciferase reporter, 30 h; 22,000 compounds, 2.1% hits; AID 2313, 2010;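 active = mean inhibition across valid replicates above about 65%, limit read from the data; inconclusive = mean under the limit, yet half or more replicates past it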;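 note: pathway switched on by Shh-conditioned medium diluted 1 in 25 in low serum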
NOMO-1 viab: NOMO-1 AML cell viability reduction, primary screen, STK33 inhibitor project, CellTiter-Glo luminescence; NOMO-1 AML viability, 72 h; inhibition, % (no concentration beside the values); 37,000 compounds, 7.5% hits; AID 2330, 2010; in the data active = inhibition above about 80%; inconclusive = no clear call, values can overlap the other calls
Numbers without * were called inactive; u = inconclusive; x = no result given.

SMILES | PD-1 reverse act | Shh pathway inh | NOMO-1 viab
COc1ccc(NC(=O)N(C)C[C@H]2Oc3ccc(NC(=O)Nc4ccc(C(F)(F)F)cc4)cc3CC(=O)N([C@@H](C)CO)C[C@H]2C)cc1 | x | x | 124*
Cc1ccc(-c2nc3ccccc3s2)cc1NC(=O)COc1cccc(C)c1C | 2 | x | 89*
Cc1ccc(NC(=O)CSc2nnc(C)n2-c2ccc(Cl)cc2)c(Br)c1 | x | x | 34
CC(=O)Nc1cccc(Oc2ccc3c(c2)C(=O)N(c2ccc(Oc4ccc(C)c(C)c4)cc2)C3=O)c1 | 0 | x | 46
O=C(O)C1C2C=CC(O2)C1C(=O)Nc1ccc(S(=O)(=O)N2CCc3ccccc32)cc1 (configuration not stated) | -1 | x | 21
Cc1ccc(S(=O)(=O)Nc2ccc3c(c2)CC(=O)N([C@@H](C)CO)C[C@H](C)[C@H](CN(C)Cc2ccc(Cl)c(Cl)c2)O3)cc1 | 1 | -33 | 71
C[C@@H]1CN([C@H](C)CO)C(=O)Cc2cc(N(C)C)ccc2O[C@@H]1CN(C)Cc1ccc(C(=O)Nc2ccccc2N)cc1 | -3 | x | 140*
COc1ccc2nc(SCC(=O)NC3CCCC3)[nH]c2c1 | 1 | x | 25
NC(=O)CN1C(=O)C(O)(CC(=O)c2cccnc2)c2ccccc21 (configuration not stated) | 8 | x | -7
CNC(=O)CN(c1cc([N+](=O)[O-])ccc1OC)S(C)(=O)=O | -1 | x | 1
COc1ccc(-c2noc(CN(C(=O)c3ccc(C)c([N+](=O)[O-])c3)C(C)C)n2)cc1 | 0 | x | 5
COC(=O)CN(c1cc([N+](=O)[O-])ccc1OC)S(C)(=O)=O | x | x | 100*
COc1ccc(NC(=O)CN2C(=O)COc3ccc(Cl)cc32)cc1 | x | x | 9
CC(=O)N1CCc2cc(NC(=S)NCc3cccs3)ccc21 | 0 | -27 | 8
CC(C)NC(=O)N(C)C[C@H]1Oc2ccc(NC(=O)Nc3ccc(C(F)(F)F)cc3)cc2CC(=O)N([C@@H](C)CO)C[C@H]1C | -5 | 10 | 114*
CC(=O)Nc1ccccc1NC(=O)COc1ccc(Br)cc1Cl | -2 | x | 33
C[C@H](CO)N1C[C@H](C)[C@H](CN(C)Cc2ccc3c(c2)OCO3)Oc2c(NC(=O)Nc3ccc(F)cc3)cccc2C1=O | -1 | -24 | 55
CCCCC[C@H](O)/C=C/[C@H]1C=CC(=O)[C@@H]1C/C=C\CCCC(=O)O | 2 | -14 | 41
C[C@H](CO)N1C[C@H](C)[C@@H](CN(C)Cc2ccc(C(=O)O)cc2)Oc2c(NC(=O)Nc3ccccc3)cccc2C1=O | x | -20 | -28
Cc1cc(C(=O)Nc2cccc3c2O[C@H](CN(C)Cc2ccc(C(=O)Nc4ccccc4N)cc2)[C@@H](C)CN([C@H](C)CO)C3=O)n(C)n1 | -1 | x | 63
COc1ccccc1C(=O)NC1(C(F)(F)F)C(=O)N(Cc2ccco2)C2=C1C(=O)CC(C)(C)C2 (configuration not stated) | x | x | 40
Cc1cc(-c2ccccc2)nc(SCC(=O)Nc2ccc(I)cc2)n1 | 0 | x | -1
CC(=O)c1cccc(NC(=O)CSc2nccc(C)n2)c1 | 1 | x | -19
O=C(CSc1nnc(-c2ccncc2)n1-c1ccc(Cl)cc1)Nc1ccccc1-c1ccccc1 | x | x | 5
Cc1ccc(S(=O)(=O)Nc2ccc3c(c2)C(=O)N([C@H](C)CO)C[C@H](C)[C@H](CN(C)Cc2ccc(-c4ccccc4)cc2)O3)cc1 | 3 | 35 | 47
SMILES | PD-1 reverse act | Shh pathway inh | NOMO-1 viab
C[C@H](CO)N1C[C@H](C)[C@H](CN(C)Cc2ccc(Oc3ccccc3)cc2)Oc2ccc(NC(=O)CCCCCC(=O)Nc3ccccc3N)cc2CC1=O | -3 | x | 140*
C[C@H](CO)N1C[C@H](C)[C@@H](CN(C)CC2CCCCC2)Oc2ccc(NC(=O)Nc3ccc(C(F)(F)F)cc3)cc2C1=O | -1 | 52 | 127*
O=C(ON1C(=O)c2ccccc2C1=O)c1ccco1 | -3 | x | 115*
COC(=O)CNC(=O)c1ccc(S(=O)(=O)N2CCOCC2)cc1 | 1 | x | 35
COc1cc2c(cc1NC(=O)CN(C)S(=O)(=O)c1ccc(Cl)cc1)oc1ccccc12 | 3 | x | 38
O=C(CSc1nc2ccccc2[nH]1)Nc1cccc2ccccc12 | -2 | x | 13
Oc1ccc(Cl)c2cccnc12 | x | -9 | 110*
CO[C@@H]1CC(OC2CCC3(C)C(CCC45CCC(C6=CC(=O)OC6)C(C)(CCC43)C5=O)C2)O[C@H](C)[C@@H]1O[C@@H]1O[C@H](CO[C@@H]2O[C@H](CO)[C@@H](O)[C@H](O)[C@H]2O)[C@@H](O)[C@H](O)[C@H]1O (some centres not stated) | -10 | -34 | 119*
C[C@H]1CN([C@@H](C)CO)C(=O)Cc2cc(NC(=O)Nc3ccc(F)cc3)ccc2O[C@@H]1CN(C)Cc1ccc(Cl)c(Cl)c1 | -1 | -14 | 96*
Cc1cc(C)c2c(N)c(C(=O)c3cccs3)sc2n1 | 0 | 2 | 8
C[C@@H]1CN([C@H](C)CO)C(=O)Cc2cc(NC(=O)Nc3ccc(C(F)(F)F)cc3)ccc2O[C@@H]1CN(C)C(=O)NC1CCCCC1 | -2 | -16 | 112*
COc1ccc(Cl)cc1NC(=O)CSc1nnc(-c2cccc(C)c2)n1C | -1 | x | 3
C[C@@H]1CN([C@H](C)CO)C(=O)c2cccc(NC(=O)Nc3ccc4c(c3)OCO4)c2O[C@H]1CN(C)Cc1ccc(C(F)(F)F)cc1 | x | 3 | 104*
O=c1c(O[C@@H]2O[C@H](CO)[C@H](O)[C@H](O)[C@H]2O)c(-c2cc(O)c(O)c(O)c2)oc2cc(O)cc(O)c12 | x | -9 | x
COc1cc(/C=C/C(=O)OC2CC3CCC2(C)C3(C)C)ccc1O (configuration not stated) | -2 | 2 | 104*
CCOC(=O)c1nnn2c1nc(N(CC)CC)c1ccccc12 | 0 | x | 8
C[C@H](CO)N1C[C@H](C)[C@@H](CN(C)C(=O)Nc2cccc3ccccc23)Oc2c(NC(=O)Nc3ccc(F)cc3)cccc2C1=O | 0 | 80* | 21
COc1ccc(NC(=O)CSc2nnc3n4ncnc4c4c5c(sc4n23)COC(C)(C)C5)cc1 | x | x | 20
COc1ccc2cc(C3CC(c4ccc(OC)c(OC)c4)=NN3C(=O)c3ccco3)c(Cl)nc2c1 (configuration not stated) | -1 | -7 | 46
CC(=O)Nc1ccc(NS(=O)(=O)c2ccc(C)cc2[N+](=O)[O-])cc1 | 0 | x | 21
